A selection: hits, their analogues and other compounds. The true share with any hit is near 4%.
Peg3 promoter: inhibitors of Peg3 promoter | HeLa PEG-Prom luciferase reporter, luminescence, overnight | inhibition, % at 20 µM | actives 1.7% (n = 360,000) | AID 588405;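 active means inhibition of at least 50% at 20 µM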
HIF-2a inh: inhibitors of HIF-2a. 786-0 RCC cells HIF-2a reporter, luciferase luminescence, overnight. inhibition, % at 18.8 µM. actives 0.72% (n = 360,000);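 active means inhibition of the luminescence signal of 40% or more relative to plate controls, in a single-dose primary screen at 18.75 µM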
KKLEB tox: CF airway cell cytotoxicity counter-screen | actives 0.36% (n = 360,000) | KKLEB CF airway cells viability, ATPlite luminescence, overnight; hits give low values; cells stimulated with P. aeruginosa culture filtrate | activity change (cytotoxicity), % at 5 µM;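 active means corrected activity change at or below -50% at 5 µM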
CF NFkB block: blocks PAF-induced NF-kB reporter in cystic fibrosis cells; actives 0.86% (n = 360,000); inhibition, % at 5 µM; KKLEB NF-kB-GFP reporter, GFP fluorescence overnight;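 active means at least 50% inhibition at 5 µM, scaled per plate between neutral and stimulator controls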;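 further: PAF is a Pseudomonas aeruginosa culture filtrate used as stimulus; plate controls were PAF-stimulated DMSO wells for no effect and unstimulated DMSO wells for full effect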
TWEAK Fn14 block: inhibitors of TWEAK-Fn14 interaction signaling; TWEAK-stimulated Fn14 reporter cells, luciferase luminescence, 8 h; inhibition, % at 10 µM; actives 2% (n = 360,000); AID 1159606; in the data active means inhibition above about 50%
TROY signal inh: inhibitors of TROY-dependent NF-kB signaling; Q293 LMP1-TROYcd NF-kB luciferase reporter, 4 h; inhibition, % at 10 µM; actives 0.98% (n = 360,000);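 active means compounds whose plate-normalised and pattern-corrected inhibition of the luciferase reporter signal at the single screening dose is 50% or more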
Active calls of the source: *; . = no result shown.

SMILES	Peg3 promoter	HIF-2a inh	KKLEB tox	CF NFkB block	TWEAK Fn14 block	TROY signal inh
CCN(CC)C(=O)c1ccc2c3c(cccc13)C(=O)N(CCc1ccc(OC)c(OC)c1)C2=O	59.9*	3.2	-6.5	4.5	39.0	35.0
CC1C=CC(C)C(C(=O)c2ccccc2)C1C(=O)c1ccccc1 (stereo not given)	15.2	13.6	-3.2	-4.8	-2.1	-12.6
CCOC(=O)CC1C(=O)NCCN1S(=O)(=O)c1ccc(Cl)cc1 (stereo not given)	14.3	9.5	-5.7	0.8	22.8	6.7
Cc1ccc(NC(=O)/C(=C/c2cccc([N+](=O)[O-])c2)NC(=O)C2CCCCC2)c(C)c1	59.2*	12.3	-2.4	-9.5	-17.6	4.2
C=C(C)CN=C1SC(C(=O)Nc2sc3c(c2C(=O)OC)CCC3)C(N)=C1C(N)=O (stereo not given)	15.2	9.1	21.8	-12.7	57.0*	4.7
Cc1cccc(-c2ccc3[nH]c4c(c3c2)CCN2C[C@@H]([C@H](C)O)[C@@H](N(C)C(=O)NC3CCCCC3)C[C@@H]42)c1	21.4	13.7	-1.8	16.6	16.6	-11.3
O=C(Cn1c(=O)oc2ccccc21)Nc1ccc(Br)cc1	-2.9	8.1	8.5	11.9	2.4	-0.8
O=C(/C(=C/O)N=Nc1ccccc1)c1ccc(Cl)cc1	33.1	-81.1	-29.3	62.8*	-9.0	-18.2
COc1ccc(-n2c(=S)[nH]c3cc(C(=O)N(C)Cc4ccccc4)ccc3c2=O)cc1	0.8	15.4	-7.2	14.8	8.6	11.1
CCCCCOc1ccc(Br)cc1/C(C)=N/NC1=NCCN1	80.6*	30.7	-23.3	51.8*	20.0	36.4
COc1cccc(C(=O)COc2cccc(NC(=O)c3cccc([N+](=O)[O-])c3)c2)c1	28.6	-7.1	-0.6	5.7	63.9*	.
Cn1ncc([N+](=O)[O-])c1C(=O)Nc1nc2ccccc2n1CCN1CCCCC1	11.5	10.6	-4.1	5.2	-2.8	-20.3
Cc1ccc(C)c(C(=O)CN2C(=O)c3ccccc3C2=O)c1	10.7	-12.7	-1.4	7.3	-18.5	-28.9
O=C1NC(=S)NC1=Cc1ccc(Cl)cc1Cl	-11.2	-12.5	-3.6	6.9	-6.1	-7.0
COc1ccc(NC(=O)c2cccc3c2C(=O)c2ccc(-c4ccc(F)cc4OCc4ccccc4)cc2S3(=O)=O)cc1	47.4	-30.6	-57.1*	46.1	-46.2	3.8
Cc1cccc(C)c1Nc1ncnc(N)c1[N+](=O)[O-]	0.1	5.8	4.1	3.9	-12.4	6.5
Cc1ccc2nc(-c3ccccn3)oc2c1	-116.0	-88.5	-9.2	-22.5	53.4*	-12.7
Cc1ccc(S(=O)(=O)O/N=C2\CCCc3ccccc32)cc1	10.8	10.9	5.2	1.0	7.2	12.7
O=[N+]([O-])c1cc(Br)ccc1C[n+]1ccccc1	7.0	13.5	14.5	-21.2	6.0	0.7
O=C(N/N=C/c1ccccc1)c1ccc(OCc2ccccc2)cc1	-6.2	-35.7	9.6	-0.6	-9.7	-30.1
COC(=O)c1ccc(OC(=O)CS(=O)c2ccccc2[N+](=O)[O-])cc1 (stereo not given)	0.5	3.1	18.5	-1.5	-14.5	7.8
COc1cc(/C=C2\SC(=S)N(N3CCOCC3)C2=O)cc(OC)c1OC	7.2	11.7	1.5	-4.3	3.5	-6.4
CC(C)NCC(O)COC1CCC(C(C)(C)C)CC1 (stereo not given)	-5.5	14.2	-11.0	13.0	-9.0	11.7
CC(C)(C)c1ccc(-c2nnc3sc(-c4ccccn4)nn23)cc1	19.4	11.2	11.4	6.2	73.9*	71.9*
CCCn1c(C)cc(C(=O)COC(=O)c2ccc(Cl)c(S(=O)(=O)N3CCCC3)c2)c1C	-94.1	-125.7	-8.8	15.6	-22.6	5.0
SMILES	Peg3 promoter	HIF-2a inh	KKLEB tox	CF NFkB block	TWEAK Fn14 block	TROY signal inh
CCOC(=O)N1CCc2c(sc(NC(=O)CN3CCN(C)CC3)c2C(=O)Nc2ccccc2)C1	0.3	7.0	-8.8	-15.8	-18.8	9.9
Cc1ccsc1/C=C/c1ccc2ccccc2n1	-158.9	-75.8	-12.0	-0.7	51.9*	47.0
CC1=C(CC(=O)c2ccc(Cl)cc2)C(=O)c2ccccc2C1=O	-259.1	-144.4	-31.4	64.9*	72.2*	69.5*
Cc1cc(N2C(=O)C(O)=C(C(=O)c3cc4ccccc4o3)C2c2cccc(Br)c2)no1 (stereo not given)	15.1	-10.3	16.2	-32.6	-11.8	-10.2
O=C(OCCN1C(=O)c2cccc3c(N4CCOCC4)ccc(c23)C1=O)c1ccc(Cl)cc1Cl	23.7	11.1	-23.4	26.4	90.3*	49.5
Cc1cc(C(=O)N/N=C/c2ccc3c(c2)OCO3)c(C)n1-c1ccc(F)cc1	-26.2	-37.4	-0.8	-17.1	2.9	50.3*
O=C(NCC1CCCO1)c1cc2ccccc2nc1Cl (stereo not given)	-12.6	-41.2	-0.1	0.5	21.9	-6.0
Cc1cc(-c2ccccc2)nc2cc(C(=O)N(Cc3ccccc3)Cc3ccccc3)nn12	58.1*	15.3	-15.1	31.9	3.6	.
COc1cc(C=O)ccc1OCCCOc1ccccc1C(=O)O	28.3	-93.1	5.8	3.2	101.6*	83.9*
CC(=O)N1CCN(S(=O)(=O)c2cccc(C(=O)N(C)Cc3ccc(C)o3)c2)CC1	14.6	8.8	-19.5	14.3	9.2	-4.8
COc1cccc(N2CCN(CC(=O)Nc3nc(C)c(C(=O)N(C)C)s3)CC2)c1	2.6	14.1	-1.4	-10.0	-7.5	9.1
COCCn1c(N)c(S(=O)(=O)c2cccs2)c2nc3ccccc3nc21	12.5	14.2	8.7	-7.0	5.5	15.9
C[C@H]1CN([C@@H](C)CO)C(=O)CCCn2cc(nn2)CO[C@@H]1CN(C)C(=O)C1CCCCC1	1.7	-4.0	1.6	-1.7	-9.4	-12.8
COc1ccc(CCN(C)C(=O)c2cccc(S(=O)(=O)N3CCN(c4ccc(F)cc4)CC3)c2)cc1OC	23.7	8.6	-11.7	42.9	27.9	25.3
C[C@H]1C[C@H]2[C@@H]3CCC4=CC(=O)C=C[C@]4(C)[C@@]3(F)[C@@H](O)C[C@]2(C)[C@@]1(O)C(=O)CO	1.6	18.4	20.2	68.4*	-17.4	27.4
Cc1ccc(O)c(CNCCNCc2cc(C)ccc2O)c1	28.8	9.8	-12.8	10.7	-5.4	9.0
CC(NC(=O)c1ccccc1Br)c1nnc(SCC(=O)NC2CCCCC2)n1C (stereo not given)	-10.4	-0.7	-3.4	-1.3	2.0	-10.2
CCC(=O)c1ccc(OCC(=O)OCC(=O)c2cc(C)n(CC3CCCO3)c2C)cc1 (stereo not given)	-13.3	0.7	6.6	1.7	-1.2	-12.9
CCC(C)Sc1ccc(-c2nc3cnccn3c2NC2CCCCC2)cc1 (stereo not given)	91.3*	-97.3	-2.7	0.9	-27.8	-50.2
CC(=O)Oc1ccc(-c2nc3ccccc3c(=O)o2)cc1	77.3*	23.5	12.2	0.7	5.8	-28.3
CCOC(=O)c1c(C)[nH]c(C(=O)COC(=O)CNC(=O)C2CCCCC2)c1C	-40.7	-11.1	8.3	-5.1	9.5	69.1*
COc1cc2c(c3oc(-c4ccccc4)cc(=O)c13)C=CC(C)(C)O2	34.1	7.8	-2.6	10.2	64.1*	18.7
O=C(COC(=O)c1cc(Br)ccc1O)NCCC1=CCCCC1	10.5	15.5	-5.4	5.8	1.5	14.0
